According to ChEMBL document CHEMBL1961873, “Compounds: GSK PKIS; Assays: Nanosyn kinase panel” (2012):

target: RAC-gamma serine/threonine-protein kinase (Homo sapiens) (UniProt Q9Y243); conditions: at 0.1 µM
Sequence (Q9Y243 whole entry): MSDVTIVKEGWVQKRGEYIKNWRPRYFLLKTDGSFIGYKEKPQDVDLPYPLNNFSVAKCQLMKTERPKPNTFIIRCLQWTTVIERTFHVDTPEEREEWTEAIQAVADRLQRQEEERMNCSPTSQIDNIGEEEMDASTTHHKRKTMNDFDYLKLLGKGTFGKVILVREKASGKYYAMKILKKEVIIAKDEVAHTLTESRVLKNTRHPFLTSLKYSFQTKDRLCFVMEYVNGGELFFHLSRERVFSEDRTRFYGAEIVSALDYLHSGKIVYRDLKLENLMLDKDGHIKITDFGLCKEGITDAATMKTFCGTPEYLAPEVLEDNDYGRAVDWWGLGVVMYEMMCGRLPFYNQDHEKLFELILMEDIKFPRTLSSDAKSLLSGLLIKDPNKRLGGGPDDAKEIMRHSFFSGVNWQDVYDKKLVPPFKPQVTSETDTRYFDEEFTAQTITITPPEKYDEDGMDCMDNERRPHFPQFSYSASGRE

Going from `COc1ccccc1Nc1ncc(-c2ccccc2)o1` to `Cn1cc(C=C2C(=O)Nc3cccnc32)c2ccccc21`, the inhibition rises from 0.12% to 1.15%.

Going from `CN(C)c1cc2c(Nc3ccc4nc(Cc5ccccc5)[nH]c4c3)ncnc2cn1` to `[O-][S+]1CCN(Cc2ccc(-c3ccc4ncnc(Nc5ccc(OCc6ccccc6)c(F)c5)c4c3)o2)CC1`, the inhibition falls from 1.37% to 0.99%.

First: CCn1c(-c2nonc2N)nc2c(N3CCCC3)nccc21
Second: CCn1c(-c2nonc2N)nc2c(C#CC(C)(C)O)nc(CN3CCCC3)cc21
The inhibition of the first is lower: -0.61% for the first, 18.8% for the second.

Going from `CC1=C(C(=O)Nc2ccc3[nH]ncc3c2)C(c2ccc3ccccc3c2)CC(=O)N1` (stereo unspecified) to `CC1=C(C(=O)Nc2ccc3[nH]ncc3c2)C(c2ccc(Cl)c(Cl)c2)CC(=O)N1` (stereo unspecified), the inhibition falls from 1.23% to 0.95%.

Compared with `CNC(=O)c1cncc(/C=C/c2c(Cl)cccc2Cl)c1`, `O=C1NC(=O)C(c2ccccc2Cl)=C1Nc1cccc(O)c1` is higher in inhibition: -3.04% for the first, 0.92% for the second.

Compared with `Cc1ccc(NC(=O)c2ccnc(N3CCCC3)c2)cc1-c1ccc(C(=O)NCC2CC2)cc1`, `NS(=O)(=O)c1ccc(N/N=C2\C(=O)Nc3ccc(C(=O)NCCc4c[nH]cn4)cc32)cc1` is higher in inhibition: -3.88% for the first, 1.65% for the second.

Compared with `O=C1NC(=O)C(N2CCc3ccccc32)=C1c1ccc(Cl)cc1`, `COc1cc2c(cc1Nc1nc(N3CCc4ccccc43)c3cc[nH]c3n1)N(C(=O)CN(C)C)CC2` is lower in inhibition: 2.52% for the first, 1.23% for the second.

Compared with `COc1cc2ncn(-c3cc(OCc4ccccc4C(F)(F)F)c(C(N)=O)s3)c2cc1OC`, `COc1cc2ncn(-c3cc(O[C@H](C)c4ccccc4Cl)c(C(N)=O)s3)c2cc1OC` is higher in inhibition: -3.14% for the first, 0.81% for the second.

Going from `Nc1nc(-c2ccccn2)c(-c2ccc3ncccc3n2)s1` to `NC(=O)c1ccc(-c2nc(-c3ccccn3)c(-c3ccc4c(c3)OCO4)[nH]2)cc1`, the inhibition falls from 1.6% to 0.75%.

First: O=C(Nc1n[nH]c2nc(-c3ccco3)c(Br)cc12)C1CC1
Second: CN1CCC(C(=O)Nc2n[nH]c3nnc(-c4ccccc4)cc23)CC1
The inhibition of the first is lower: 0.47% for the first, 2.3% for the second.

Compared with `COc1ccc(-c2ccncc2)cc1C(N)=O`, `COc1cc2ncn(-c3cc(O[C@@H](C)c4ccccc4Cl)c(C(N)=O)s3)c2cc1OC` is higher in inhibition: 1.15% for the first, 1.85% for the second.

Compared with `Nc1ncnc2occ(-c3ccc(NC(=O)Nc4cc(C(F)(F)F)cc(C(F)(F)F)c4)cc3)c12`, `CS(=O)(=O)CCNCc1ccc(-c2ccc3ncnc(Nc4ccc(OCc5cccc(F)c5)c(C(F)(F)F)c4)c3c2)o1` is higher in inhibition: 1.26% for the first, 2.73% for the second.

Going from `Cc1nn(C)c2cc(N(C)c3ccnc(Nc4cccc(S(N)(=O)=O)c4)n3)ccc12` to `NC(=O)c1cccc(Nc2nccc(Nc3cccc4[nH]ncc34)n2)c1`, the inhibition falls from 1.22% to -2.36%.

Going from `Nc1nc(-c2ccc3c(c2)C(=Cc2cc(Br)c(O)c(Br)c2)C(=O)N3)cs1` to `CC(C)=Cc1cccc2c1/C(=N/Nc1ccc(S(N)(=O)=O)cc1)C(=O)N2`, the inhibition rises from -2.54% to 2.87%.

Going from `CC(=O)Nc1cccc(C#Cc2cncnc2Nc2ccc(OCc3cccc(F)c3)c(Cl)c2)n1` to `Fc1cccc(COc2ccc(Nc3ncnc4sc(-c5cccs5)cc34)cc2Cl)c1`, the inhibition rises from -1.1% to 0.23%.

First: COC(=O)Nc1nc2cc(Oc3ccc(NC(=O)Nc4cccc(C(=O)O)c4)cc3)ccc2[nH]1
Second: Fc1cccc(COc2ccc(Nc3ncnc4cc(-c5ccc[nH]5)sc34)cc2Cl)c1
The inhibition of the first is higher: -1.3% for the first, -3.34% for the second.

`N#Cc1c(NC(=O)c2cccc3ccccc23)sc2c1CCCC2` showed an inhibition of 1.33%.

target: RAC-gamma serine/threonine-protein kinase (Homo sapiens) (UniProt Q9Y243); conditions: at 1 µM

Compared with `COc1ccccc1Nc1ncc(-c2ccccc2)o1`, `Cn1cc(C=C2C(=O)Nc3cccnc32)c2ccccc21` is lower in inhibition: 3.9% for the first, 0.99% for the second.

Going from `CN(C)c1cc2c(Nc3ccc4nc(Cc5ccccc5)[nH]c4c3)ncnc2cn1` to `[O-][S+]1CCN(Cc2ccc(-c3ccc4ncnc(Nc5ccc(OCc6ccccc6)c(F)c5)c4c3)o2)CC1`, the inhibition falls from 3.27% to 1.21%.

Compared with `CCn1c(-c2nonc2N)nc2c(N3CCCC3)nccc21`, `CCn1c(-c2nonc2N)nc2c(C#CC(C)(C)O)nc(CN3CCCC3)cc21` is higher in inhibition: 1.15% for the first, 78.7% for the second.

First: CC1=C(C(=O)Nc2ccc3[nH]ncc3c2)C(c2ccc3ccccc3c2)CC(=O)N1 (stereo unspecified)
Second: CC1=C(C(=O)Nc2ccc3[nH]ncc3c2)C(c2ccc(Cl)c(Cl)c2)CC(=O)N1 (stereo unspecified)
The inhibition of the first is higher: 3.76% for the first, 2.81% for the second.

Compared with `CNC(=O)c1cncc(/C=C/c2c(Cl)cccc2Cl)c1`, `O=C1NC(=O)C(c2ccccc2Cl)=C1Nc1cccc(O)c1` is higher in inhibition: 0.11% for the first, 1.56% for the second.

First: Cc1ccc(NC(=O)c2ccnc(N3CCCC3)c2)cc1-c1ccc(C(=O)NCC2CC2)cc1
Second: NS(=O)(=O)c1ccc(N/N=C2\C(=O)Nc3ccc(C(=O)NCCc4c[nH]cn4)cc32)cc1
The inhibition of the first is lower: -2.23% for the first, 2.39% for the second.

Compared with `O=C1NC(=O)C(N2CCc3ccccc32)=C1c1ccc(Cl)cc1`, `COc1cc2c(cc1Nc1nc(N3CCc4ccccc43)c3cc[nH]c3n1)N(C(=O)CN(C)C)CC2` is lower in inhibition: 1.75% for the first, 1.23% for the second.

Going from `COc1cc2ncn(-c3cc(OCc4ccccc4C(F)(F)F)c(C(N)=O)s3)c2cc1OC` to `COc1cc2ncn(-c3cc(O[C@H](C)c4ccccc4Cl)c(C(N)=O)s3)c2cc1OC`, the inhibition rises from -1.66% to 1.74%.

Compared with `Nc1nc(-c2ccccn2)c(-c2ccc3ncccc3n2)s1`, `NC(=O)c1ccc(-c2nc(-c3ccccn3)c(-c3ccc4c(c3)OCO4)[nH]2)cc1` is lower in inhibition: 1.17% for the first, 0.48% for the second.

Compared with `O=C(Nc1n[nH]c2nc(-c3ccco3)c(Br)cc12)C1CC1`, `CN1CCC(C(=O)Nc2n[nH]c3nnc(-c4ccccc4)cc23)CC1` is higher in inhibition: 1.46% for the first, 2.79% for the second.

First: COc1ccc(-c2ccncc2)cc1C(N)=O
Second: COc1cc2ncn(-c3cc(O[C@@H](C)c4ccccc4Cl)c(C(N)=O)s3)c2cc1OC
The inhibition of the first is higher: 2.9% for the first, 1.32% for the second.

Going from `Nc1ncnc2occ(-c3ccc(NC(=O)Nc4cc(C(F)(F)F)cc(C(F)(F)F)c4)cc3)c12` to `CS(=O)(=O)CCNCc1ccc(-c2ccc3ncnc(Nc4ccc(OCc5cccc(F)c5)c(C(F)(F)F)c4)c3c2)o1`, the inhibition rises from 1.13% to 2.96%.

Compared with `Cc1nn(C)c2cc(N(C)c3ccnc(Nc4cccc(S(N)(=O)=O)c4)n3)ccc12`, `NC(=O)c1cccc(Nc2nccc(Nc3cccc4[nH]ncc34)n2)c1` is lower in inhibition: 1.54% for the first, -1.13% for the second.

First: Nc1nc(-c2ccc3c(c2)C(=Cc2cc(Br)c(O)c(Br)c2)C(=O)N3)cs1
Second: CC(C)=Cc1cccc2c1/C(=N/Nc1ccc(S(N)(=O)=O)cc1)C(=O)N2
The inhibition of the first is lower: -0.36% for the first, 0.49% for the second.

Going from `CC(=O)Nc1cccc(C#Cc2cncnc2Nc2ccc(OCc3cccc(F)c3)c(Cl)c2)n1` to `Fc1cccc(COc2ccc(Nc3ncnc4sc(-c5cccs5)cc34)cc2Cl)c1`, the inhibition rises from -0.11% to 1.25%.

First: COC(=O)Nc1nc2cc(Oc3ccc(NC(=O)Nc4cccc(C(=O)O)c4)cc3)ccc2[nH]1
Second: Fc1cccc(COc2ccc(Nc3ncnc4cc(-c5ccc[nH]5)sc34)cc2Cl)c1
The inhibition of the first is higher: -3.6% for the first, -3.78% for the second.

`N#Cc1c(NC(=O)c2cccc3ccccc23)sc2c1CCCC2` was tested, and the inhibition was 1.85%.
